The subject of assay [1] is CASKI. In words: Primary qHTS to identify gynecologic anti-cancer compounds using libraries of approved drugs and bioactive compounds (AID 1345084). Further: nearly all actives have a fitted effect of over 55% in size. Conditions: Gynecologic cancer cell panel viability, ATPlite luminescence, 48 h; series mostly up to 57.5 µM. In short, it runs like this: (§1)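 ATP-based viability (ATPlite), 1,000 cells/well, 16 h pre-incubation, 48 h compound at 37 C, 5% CO2, 15 min RT before read.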
(qHTS replaces the single test concentration by a dilution series.)

Assay [2] deals with Es-2. The description is as above. Conditions: Gynecologic cancer cell panel viability, ATPlite luminescence, 48 h; series mostly up to 57.5 µM. The gist of the method: as §1
In general terms: ATP-based viability assays read luminescence as a measure of living cells.

Assay [3] deals with HeLa. The description is as above. Conditions: Gynecologic cancer cell panel viability, ATPlite luminescence, 48 h; series mostly up to 57.5 µM. The gist of the method:
as §1

The test system of assay [4] is Hek293T. Described as above. Conditions: Gynecologic cancer cell panel viability, ATPlite luminescence, 48 h, control line for the selectivity index; series mostly up to 57.5 µM. The gist of the method:
as §1

Assay [5] has as its system JEG-3. Described as above. Conditions: Gynecologic cancer cell panel viability, ATPlite luminescence, 48 h; series mostly up to 57.5 µM. The gist of the method: as §1
The test system of assay [6] is OV90. The description is as above. Conditions: Gynecologic cancer cell panel viability, ATPlite luminescence, 48 h; series mostly up to 57.5 µM. The gist of the method: as §1
Assay [7] has as its system PA-1. The description is as above. Conditions: Gynecologic cancer cell panel viability, ATPlite luminescence, 48 h; series mostly up to 57.5 µM. The gist of the method: as §1
The subject of assay [8] is SKOV3. Described as above. Conditions: Gynecologic cancer cell panel viability, ATPlite luminescence, 48 h; series mostly up to 57.5 µM. In short, it runs like this:
as §1

In assay [9] the test system is Tov-21-G. Described as above. The note with it: Gynecologic cancer cell panel viability, ATPlite luminescence, 48 h; series mostly up to 57.5 µM. In short, it runs like this: as §1
Assay [10] has as its system Tov112D. The assay is described as above. Conditions: Gynecologic cancer cell panel viability, ATPlite luminescence, 48 h; series mostly up to 57.5 µM. The gist of the method:
as §1

Assay [11] can be described thus: Drug repurposing screens with cells derived from glioblastoma tumor samples (AID 1345199). Further: nearly all actives have a fitted effect of over 40% in size. The note with it: GBM patient neurospheres viability, ATP luminescence, 48 h. In short, it runs like this:
(§2)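 Primary testing used CD133+ neurospheres from four GBM patients, seven concentrations, 48 h exposure and ATP-based viability; confirmation added three slower-growing patient lines.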

Assay [12] has as its system astro. The description is as above. Conditions: viability, ATP luminescence, 48 h; series mostly up to 45.9 µM. In short, it runs like this:
as §2

Assay [13] can be described thus: qHTS assay to identify inhibitors of the type 1 interferon - major histocompatibility complex class I in skeletal muscle: Counter screen cell viability and HiBit confirmation (AID 1347412). On all read-outs here: nearly all actives have a fitted effect of over 60% in size. Conditions: iHSKM muscle cells + IFN-b, HiBiT or CellTiter-Glo, 24 h; for Potency: HiBiT. The gist of the method: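 Luminescence read-out: Nano-Glo HiBiT lytic signal from C-terminally HiBiT-tagged HLA-B in CRISPR-edited human myoblasts, plus CellTiter Glo ATP as viability counter screen. IFN-beta 4.0 ng/ml; 24 hrs treatment at 37 C, 5% CO2.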

The mark [14] stands for this setting: at 45.9 µM (top of the series), tumour line B.
Where [15] appears, read: at 45.9 µM (top of the series), tumour line D.
Where [16] appears, read: at 46.1 µM (top of the series), tumour line C.

“And” between values parts separate entries of the source, which are not always exact repeats. Equal values may be shown once. Records with an inconclusive call do not appear. Values without a mark were called inactive. The source made the active and inactive calls. The call rests on the fitted dose curve; in most records, active means well fitted curve in the direction sought with a large enough effect; inconclusive means small, poorly fitted or top-dose-only effect, or another doubt; inactive means no such curve, though single readings can be large; an effect the other way counts as inactive or inconclusive.
On the % scale 0 is the no-effect control and ±100 the full control effect; potency means the concentration at half of the fitted maximal effect.

`CCC[C@@H]1C[C@@H](C(=O)N[C@@H]([C@H]2O[C@H](SC)[C@H](OP(=O)(O)O)[C@@H](O)[C@H]2O)[C@H](C)Cl)N(C)C1`: the Potency entry in assay [1], in assay [2], in assay [3], in assay [4], in assay [5] and in assay [6] was “inactive” throughout. The Potency entry in [7], in assay [8], in [9], in assay [10] and in assay [12] was “inactive” each time. The activity, negative = cell killing in assay [11] (setting [14]) is -3.77% and -8.29%; in assay [11] (setting [15]), -15.4% and -22.6%; in [11] (setting [16]), -6.5% and -2.32%.

On to `CN1CCC(CN2c3ccccc3Sc3ccccc32)C1` (configuration not stated), for which, in assay [11] (setting [16]), the activity, negative = cell killing is 0.543%. In addition, the Potency in assay [11] (tumour line A) was 7.08 µM (active); in assay [11] (tumour line B), 35.5 µM (active); in [11] (tumour line D), 17.8 µM (active).

Consider `O=S(=O)(NC1CCNCC1)c1cc(S(=O)(=O)c2ccccc2)ccc1C(F)(F)F`, for which the Potency entry in assay [1], in assay [2], in assay [3], in assay [4], in assay [5] and in [6] was “inactive” throughout. Also, the Potency result in [7], in [9] and in [10] was “inactive” in each case.

For `NCc1ccc(OCCCc2sc(-c3ccc4c(c3)/C(=N/Nc3nc5ccccc5s3)CCC4)nc2C(=O)O)cc1`, the Potency result in assay [2], in assay [4], in [5], in assay [7], in assay [9] and in assay [10] was “inactive” each time.

In the case of `CON(C)C(=O)N1N=C(c2cc(F)ccc2F)S[C@@]1(CCCN)c1ccccc1`, the Potency entry in [6] and in assay [8] was “inactive” throughout.

As for `C=CCSSSCC=C`, the activity, negative = cell killing was -7.75% in assay [11] (setting [14]); -21.3% in [11] (setting [15]); -14.2% in assay [11] (at 46 µM (top of the series), tumour line A); -8.17% in [11] (setting [16]). Also, the Potency result in assay [12] was “inactive”.

As for `CC(C)N=c1cc2n(-c3ccc(Cl)cc3)c3ccccc3nc-2cc1Nc1ccc(Cl)cc1`, the activity, negative = cell killing in assay [11] (at 20 µM (top of the series), tumour line C) is -8.51%. Moreover, the Potency in assay [11] (tumour line A) was 5.01 µM (active).

`CC(=O)c1cnc2ccc(-c3cc(Cl)c(O)c(Cl)c3)nc2c1NC1CCC(CN(C)C)CC1` (configuration not stated): the Potency in [1] is 1 µM (active); in [2] it was 0.891 µM (active); in assay [4], 0.562 µM (active); in assay [7] it was 0.501 µM (active); in [8], 0.891 µM (active); in assay [10] it was 0.447 µM (active). In [13], the Potency was 0.0991 µM (active). Besides, the activity change, negative = inhibition in [13] (Viability, at 45.9 µM (top of the series)) was -15.7%.

In the case of `C=CCc1ccc(O[C@@H]2O[C@H](CO)[C@@H](O)[C@H](O)[C@H]2O)c(OC)c1`, the Potency result in assay [1], in [2], in assay [3], in assay [4], in [5] and in assay [6] was “inactive” in each case. Moreover, the Potency entry in assay [7], in assay [9] and in assay [10] was “inactive” throughout.

Take `CC(C)C1(O[C@@H]2O[C@H](CO)[C@@H](O)[C@H](O)[C@H]2O)CC=C(CO)CC1` (some centres not stated): the Potency result in assay [1], in assay [2], in [3], in assay [4], in [5] and in [6] was “inactive” each time. Also, the Potency result in [8], in assay [9] and in assay [10] was “inactive” each time.

With `COc1cc(N2CCC(N(C)C)CC2)ccc1Nc1ncc(Cl)c(Nc2ccccc2P(C)(C)=O)n1`, the Potency was 7.08 µM (active) in [1]; 11.2 µM (active) in assay [2]; 3.16 µM (active) in assay [3]; 10 µM (active) in [4]; 1.58 µM (active) in assay [6]; 8.91 µM (active) in assay [7]. The Potency is 3.55 µM (active) in assay [8], 7.08 µM (active) in assay [9], 10 µM (active) in [10] and 3.13 µM (active) in [13].

`COCC(=O)Nc1cc(Sc2ccccc2)ccc1N=C(NC(=O)OC)NC(=O)OC`: in [11] (setting [16]), the activity, negative = cell killing was -20.6%. In assay [11] (tumour line A), the Potency was 6.31 µM (active).

As to `CN(C)CCCN1c2ccccc2C(C)(C)c2ccccc21`, the activity, negative = cell killing in assay [11] (setting [16]) was 1.86%. Also, the Potency in [11] (tumour line A) is 14.1 µM (active).

Turning to `COC1CCCC/C(C)=C/C2C=C(C)C(C)C3C(CC(C)C)NC(=O)C23C(=O)C1` (configuration not stated), the Potency entry in [1], in assay [3], in assay [4], in assay [5], in assay [6] and in [7] was “inactive” in each case. The Potency result in [9] and in assay [10] was “inactive” each time.

Regarding `CN(NC(=O)CC(=O)NN(C)C(=S)c1ccccc1)C(=S)c1ccccc1`, the Potency entry in assay [1], in assay [2], in assay [3], in assay [4], in assay [5] and in assay [10] was “inactive” each time. The Potency in assay [9] was 1.12 µM (active).

The record behind these values is PubChem BioAssay (NCATS).
